Screening results (PubChem BioAssay)
Mcl1-Bid inh – disrupts binding of human Mcl-1 to Bid peptide. Q07820. TR-FRET Mcl-1/Bid-Dy647 peptide binding, 1536-well. inhibition, % at 21.7 µM. hit rate 0.97% among 220,000. AID 1021;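 active = compounds that cut the binding signal by more than half at the single screening dose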;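 also: His-tagged Mcl-1 with europium anti-His antibody binding Bid BH3 peptide; 0% = Mcl-1 plus peptide wells and 100% = peptide-only wells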
Target sequence (Q07820 whole entry, looked up): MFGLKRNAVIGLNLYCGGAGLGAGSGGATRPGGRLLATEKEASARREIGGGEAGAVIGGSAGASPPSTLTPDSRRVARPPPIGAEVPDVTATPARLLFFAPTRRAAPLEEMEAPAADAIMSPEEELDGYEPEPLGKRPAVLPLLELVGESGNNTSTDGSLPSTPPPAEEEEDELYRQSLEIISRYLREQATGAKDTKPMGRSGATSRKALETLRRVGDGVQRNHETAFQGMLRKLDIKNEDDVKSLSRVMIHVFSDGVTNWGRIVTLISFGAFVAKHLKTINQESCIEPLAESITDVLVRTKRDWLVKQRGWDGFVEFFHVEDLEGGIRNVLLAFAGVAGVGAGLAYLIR
Mcl1-Noxa inh – disrupts binding of human Mcl-1 to Noxa peptide | Q07820 | TR-FRET Mcl-1/Noxa peptide binding, 2 h | inhibition, % at 21.7 µM | hit rate 1.5% among 220,000 | AID 1022;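 active = compounds that cut the protein-peptide binding signal by more than 50% relative to plate controls in a single-dose test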;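 also: His-tagged Mcl-1 with rhodamine Noxa BH3 peptide and terbium anti-His antibody; 0% = Mcl-1 plus Noxa peptide wells and 100% = peptide-only wells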
L929 necroptosis – blocks zVAD induced death of L929 cells; L929 zVAD necroptosis rescue, ATP luminescence, 24 h; with zVAD 60 µM; viability rescue, % at 10 µM; hit rate 0.38% among 220,000; AID 1377;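 active = activation, scaled between plate controls, above about 75%, limit read from the data; inactive = activation under that limit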;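 also: 0% = zVAD with DMSO and 100% = DMSO alone without zVAD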
TNF death inh – TNF-alpha cell death inhibition in Jurkat FADD-/- cells | hit rate 0.068% among 220,000 | Jurkat FADD-/- TNF necroptosis rescue, ATP luminescence, 24 h; 0 = TNF only, 100 = no-TNF cells | AID 463075 | activation (protection from cell death), % at 10 µM;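 active = activation, meaning protection from cell death, of at least 50% relative to plate controls; inactive = activation below 50%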;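 also: necroptosis triggered by 40 ng/mL TNF-alpha added together with compound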
Calpain2 inh – calpain II (pig) inhibition. purified calpain II, fluorogenic peptide substrate, 30 min. inhibition, % at 16 µM. hit rate 0.37% among 220,000. AID 1236;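 active = inhibition above about 50%, limit read from the data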
Bim-Mcl-1 – inhibitors of Bim-Mcl-1 interaction, human; AID 1009; Bead-based flow cytometry, Bim peptide-Mcl-1 binding; inhibition, % at 10 µM; hit rate 0.1% among 190,000; Q07820; in the data active = inhibition above about 40%;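 also: 0% = no compound tracer wells and 100% = peptide blocker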
An asterisk follows results filed as active; i = inactive; nt = not tested or not shown. Shown are actives, neighbours in structure and some others; about 2.8% of the full set was active somewhere.

SMILES	Mcl1-Bid inh	Mcl1-Noxa inh	L929 necroptosis	TNF death inh	Calpain2 inh	Bim-Mcl-1
Cc1ccc(-c2cc(-c3ccc4c(c3)OCO4)c(C#N)c(N)n2)o1	80.3*	59.2*	0.8	-15.7	-109.5	2.0
COc1ccc(/C=N/NS(=O)(=O)c2ccccc2)cc1OC(=O)c1ccc(C)cc1	85.9*	22.8	0.6	-2.2	-15.1	0.0
Oc1c(/C=C/C=C/C=Nc2ccccc2)sc(=S)n1Cc1ccccc1	-94.3	32.5	-0.9	-20.6	-11.3	nt
O=[N+]([O-])c1cccc(C2Nc3cccc4cccc(c34)N2)c1	-18.7	50.0	-0.1	0.0	8.8	-3.0
COC(=O)C1=C(C(=O)OC)C(c2cc(Br)ccc2O)c2sc(=O)[nH]c2S1 (centres undefined)	7.1	87.0*	0.9	-2.3	-7.1	-1.0
CCOC(=O)Nc1ccc2c(c1)nc(CN1CCCCC1)n2C	-16.9	4.8	2.2	1.8	-17.1	-1.0
Cc1ccc(C2=NN=C(NC(=O)CSc3nnc4c5ccccc5n(C)c4n3)SC2)cc1	-3.2	63.5*	0.3	-5.3	-95.4	-1.0
Cc1ccc(C2SCCN2C(=O)c2ccc([N+](=O)[O-])cc2)cc1 (centres undefined)	-14.9	4.2	0.8	51.1*	3.1	1.0
O=C(NC1CCCC1)c1sc(=S)n2c1[nH]c(=O)c1ccccc12	2.8	38.0	0.1	-0.7	-22.2	0.0
COc1ccccc1NC1=C(NC(C)=O)C(=O)c2ccccc2C1=O	-39.0	77.9*	-0.1	-3.1	0.3	8.0
O=C(NC1CCCC1)c1ccc2nc[nH]c2c1	-31.4	-48.1	0.5	-1.7	-20.2	2.0
Cc1sc(NC(=S)NC(=O)c2cccs2)nc1-c1ccc(C(C)C)cc1	-22.3	4.6	0.3	-2.4	62.4*	0.0
Cc1cc(C2=NNC(=NC3CC3)SC2)c(C)n1-c1c(C)n(C)n(-c2ccccc2)c1=O	7.2	51.8*	nt	2.1	5.7	-2.0
O=C(Cc1csc(NC(=O)c2ccc(F)cc2)n1)NO	-2.8	-6.3	0.5	-3.9	17.6	-1.0
NS(=O)(=O)c1ccc(N/N=C/c2ccc(O)c(O)c2O)c([N+](=O)[O-])c1	95.4*	37.4	0.1	-3.5	33.9	nt
CCOc1ccc(Nc2cc(Nc3ccccc3OCC)nc(C=C(C#N)C#N)n2)cc1	-11.9	3.0	1.1	-2.1	2.9	nt
COc1ccccc1NC(=S)Nc1ccc2cn[nH]c2c1	-49.7	19.2	2.2	1.1	-10.8	-2.0
C=C(C)C(=O)Nc1cccc(C2=NOC3(C2)C[C@@H](C(N)=O)N(C(=O)/C(C)=C/C)C3)c1 (some centres undefined)	-113.6	73.4*	-0.1	3.9	-8.2	nt
Cc1nc(Cl)sc1C(=O)Nc1cccc2ccccc12	-15.1	-21.8	-0.5	-2.4	5.5	0.0
COc1cc(/C=C2\SC(=S)N(C(Cc3ccccc3)C(=O)O)C2=O)ccc1O (centres undefined)	55.5*	18.7	1.2	-0.1	13.0	nt
Cc1ccc(S(=O)(=O)N2CCCC2C(=O)O)cc1 (centres undefined)	16.7	-3.6	1.4	-0.3	-19.2	0.0
CCCc1ccc(Oc2cn[nH]c2-c2ccc(O)c(C)c2O)cc1	10.8	15.1	-0.2	-5.6	53.4*	-3.0
CCn1cc(C(=O)NCc2cccs2)c(=O)c2cc(S(=O)(=O)N3CCOCC3)ccc21	51.1*	20.0	1.3	0.2	7.9	nt
O=C1CC(c2ccccc2)n2nc(N3C(=O)c4ccccc4C3=O)nc2N1 (centres undefined)	-26.6	-5.3	0.9	-0.1	-3.2	-1.0
CC(=O)c1cccc2c(O)c(C3=Nc4ccccc4C3=O)[nH]c12	-39.0	62.3*	0.5	-11.5	2.2	2.0
SMILES	Mcl1-Bid inh	Mcl1-Noxa inh	L929 necroptosis	TNF death inh	Calpain2 inh	Bim-Mcl-1
O=C(NNC(=O)c1ccccc1Cl)c1cc2cc(OC(F)(F)F)ccc2[nH]1	4.1	-0.3	2.2	2.7	18.2	nt
c1ccc(-c2nn3c(Cn4nnc5ccccc54)nnc3s2)nc1	7.7	54.8*	-0.1	-2.0	-56.3	-1.0
COc1ccc(C2C(C#N)=C(N)OC3=C2C(=O)CCC3)cc1OC (centres undefined)	70.0*	-4.1	8.4	-0.4	20.2	-3.0
Cc1ccc(NC(=O)CN2C(=O)S/C(=C/c3ccc(-c4cc(C(=O)O)ccc4C)o3)C2=O)cc1C	93.5*	84.3*	0.6	1.7	-56.5	4.0
COc1cccc(C2=NOC(C(=O)N3CCN(C(=O)c4ccco4)CC3)C2)c1 (centres undefined)	-4.0	13.0	77.1*	1.5	-15.3	0.0
CCN1CCN(Cc2ccc(NC(=O)c3cc(NC(=O)C4=NN(c5ccccc5)C(=O)C4)cc(OC)c3)cc2C(F)(F)F)CC1	-39.4	68.5*	0.2	5.0	-55.7	nt
Cc1cccc(OCC(=O)NNC(=O)C2CCCCC2C(=O)O)c1 (centres undefined)	-24.4	12.0	-0.3	0.2	-2.5	0.0
Cc1[nH]c2ccccc2c1C(c1ccccn1)N1CCC(C(N)=O)CC1 (centres undefined)	17.2	56.6*	2.2	-8.6	7.6	-1.0
COC(C(=O)Nc1ccc(S(=O)(=O)N2CCCCC2)cc1)c1ccccc1 (centres undefined)	12.8	-0.3	-0.3	59.7*	20.7	0.0
COc1ccc(CONS(=O)(=O)c2ccc(NC(C)=O)cc2)cc1Cl	-8.5	12.9	0.1	-2.6	-40.4	-3.0
Cc1nn(C)cc1CN(C)S(=O)(=O)c1cccc([N+](=O)[O-])c1	-7.7	11.8	1.7	0.8	3.6	1.0
CCn1c(-c2cc3c(C(F)(F)F)nn(C)c3s2)n[nH]c1=S	-33.5	71.8*	0.7	-1.7	-250.5	-2.0
O=[N+]([O-])c1ccc(O)c(C=Nc2ccc3nc(-c4ccccc4)[nH]c3c2)c1	63.3*	62.4*	0.8	0.5	i	0.0
CSc1c(C#N)c(N)nc2sc(C(=O)c3ccc(Cl)c(Cl)c3)c(N)c12	51.7*	21.3	-0.8	1.1	12.2	nt
Cc1[nH]c2ccccc2c1/C=N/n1cnnc1	-28.6	-8.3	0.0	-2.1	-0.8	2.0
O=C(NNc1c2ccccc2nc2ccccc12)c1ccc(O)cc1O	55.4*	68.4*	2.6	-15.0	-30.7	-1.0
CCOC(=O)c1sc(NC(=O)CCCn2nc([N+](=O)[O-])cc2C)c(C(=O)OCC)c1C	-9.0	17.9	nt	1.6	27.6	3.0
CCCCN=C1NN=C(c2cccc([N+](=O)[O-])c2)CS1	8.5	50.6*	50.3	39.0	36.8	3.0
CCOC(=O)C1(CC2CCCCO2)CCN(Cc2cc3ccccc3[nH]2)CC1 (centres undefined)	0.1	11.9	39.9	-0.3	-16.7	-2.0
CCOC(=O)C1C(=O)OC(C)(C)C1C(CC)C(=O)c1c(C)cc(C)cc1C (centres undefined)	-8.1	-13.7	0.2	1.6	-9.6	nt
CCOC(=O)CN(C(=O)CSc1nnc2c(n1)[nH]c1ccc(F)cc12)c1ccccc1	3.9	7.5	-0.2	-0.6	59.5*	3.0
Cc1ccc(NC(=O)CN2C(=O)NC(Cc3c[nH]c4ccccc34)C2=O)cc1S(=O)(=O)N1CCCCC1 (centres undefined)	-89.9	15.8	0.6	-1.8	-33.8	-1.0
O=C(O)Cn1cc(/C=c2/sc3nc4ccccc4n3c2=O)c2ccccc21	-28.7	64.1*	0.3	0.3	-113.6	0.0
COc1ccccc1NC(=O)c1sc2ncn(Cc3ccc(C)cc3)c(=O)c2c1C	73.5*	13.5	0.6	-3.1	i	-3.0
CN(C)c1ccc(NC2=C(Cl)C(=O)c3ccccc3C2=O)cc1	-45.4	99.7*	-2.5	-12.5	30.1	4.0
N=C1/C(=C/c2ccc(-c3cccc(C(=O)O)c3)o2)C(=O)N=C2SC=C(c3ccccc3)N12	97.9*	108.8*	6.5	-0.3	14.1	0.0
